Assay results published in PubChem BioAssay (NCI).
Compounds without any hit were thinned out: in the full panel of roughly 83,000, 20% have a hit.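 Single-dose data. Exposure time 48 hours. Values below 10 considered active.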 A number with no mark means an inactive call. Active and inactive are the calls of the source.

Each compound was assayed on ACHN renal (assay: NCI-60 one-dose screen, 48 h (100 = growth as untreated, 0 = no growth, -100 = all killed)). Details: 10 µM unless noted.
Method: Growth inhibition of the ACHN human tumor cell line is measured as a screen for anti-cancer activity. Cells are grown in 96 well plates and exposed to the test compound for 48 hours. Compounds are tested at a single concentration, which is 10^-5 M for most compounds. The reported endpoint is percent growth (GI% or GIPRCNT), where numbers from 0 - 100% represent growth inhibition, and numbers from -100% - 0 represent cell death. For example, a value of 40 represents 60% growth inhibition. A value of 0 means no net growth occurred over the course of the experiment. A value of -40 indicates 40% of cells at the beginning of the experiment died by the end of the experiment. A value of -100 means all cells are dead at the end of the experiment.
NCI-60 Human Tumor Cell Lines Screen was performed using the standard one-dose NCI protocol, which is described in more detail at https://dtp.cancer.gov/discovery_development/nci-60/default.htm.
Compounds with GIPRCNT values below 10 were considered active. Activity score was based on GIPRCNT using the following formula: […]
Score is 0 for GIPRCNT values of 100 or above, 50 for GIPRCNT values of 0, and 100 for GIPRCNT values of -100.

| SMILES | growth |
| --- | --- |
| CCOc1cc(Cl)c(C(C)NC(=O)c2cccc(OC)c2)cc1OCC (stereo not given) | -73.3% (active) |
| COc1cc(C(C)n2cc(-c3ccccc3)nn2)ccc1OC1CCCC1 (stereo not given) | 53.4% |
| C[C@@H](C(=O)NCCCC#Cc1cnc(Nc2ccc(C#N)cc2)nc1NC1CC1)N(C)C(=O)/C=C/CN(C)C | 14.3% |
| Nc1nonc1-n1nncc1-c1cccnc1 | 105% |
| COc1cc(C(C)n2cc(-c3ccccc3)nn2)ccc1OC1CCCCC1 (stereo not given) | 51.1% |
| Cc1ccc(Nc2nc(N)c3ccccc3n2)cc1Cl | 64.4% |
| O=C(N=Nc1c(O)[nH]c2ccccc12)c1oc2ccccc2c1CN1CCN(c2ccccc2)CC1 | -85.2% (active) |
| Nc1ccn(C2O[C@H](CO)[C@@H](O)[C@H]2O)c(=O)n1 (stereo not given in full) | 79.5% |
| Cn1c(/C=C(\C#N)c2ccccc2)nc2c(N3CCOCC3)nc(Cl)nc21 | -96.2% (active) |
| O=C1/C(=C/c2cccc(O)c2)COc2ccc(O)cc21 | 67.3% |
| Cc1ccc(Cc2cnc(NC(=O)CN3C(=O)/C(=C\c4ccccc4)SC3=S)s2)cc1 | 101% |
| O=C(Nc1ccc(N2CCNCC2)cc1)c1[nH]ncc1Nc1ncnc2sc3c(c12)CCC3 | -99.5% (active) |
| CCOC(=O)c1sc(-c2ccc(OS(=O)(=O)C[C@]34CCC(CC3=O)C4(C)C)c(C=O)c2)nc1C | 39.8% |
| CC(=O)c1ccc2oc(=O)n(Cc3ccc(C#N)cc3)c(=O)c2c1 | 104% |
| COc1ccc(Cn2c(Br)c3c(c2Br)-c2nc(N)sc2CC3)cc1 | 55.2% |
| Nc1nc(Nc2cccc(F)c2)nc2ccccc12 | 44.8% |
| COc1ccc(-c2cn[nH]c2-c2cc(OC)c(OC)c(OC)c2)cc1OCc1ccccc1 | 34.1% |
| CCN1C(=O)N(CC)C2C1NN=c1s/c(=C3\C(=O)N(C(C)C)c4ccccc43)c(=O)n12 (stereo not given) | 25.4% |
| COc1ccc(-c2nsc3c2NC(=O)CC3c2ccc3c(c2)OCCO3)cc1 (stereo not given) | 46% |
| O=C(Nc1ccc(Cl)cc1)c1cc2ccccc2cc1OP(=O)(O)O | 17.2% |

| SMILES | growth |
| --- | --- |
| COc1ccc(CN2CCCC(C(=O)c3ccc(C(F)(F)F)cc3)C2)c(O)c1 (stereo not given) | 38% |
| Cc1ccc(NC2=CC(=O)C(=O)c3ccccc32)c(C)c1 | 15.9% |
| Nc1ncnc(N)c1NC(=O)c1ccc(OCc2ccccc2)cc1 | 99.9% |
| COc1cccc(/C=C/C(=O)c2c(C)nc3ccccc3c2/C=C/c2ccccc2)c1OC | 31.4% |
| COc1cc(NC(=O)CCSc2nc3ccccc3c(=O)n2CCc2ccccn2)cc(OC)c1OC | 91% |
| Cc1ccc(CN2CCC(C(=O)Nc3ccc(-c4cc5ccccc5[nH]4)cc3)CC2)o1 | 44.3% |
| O=C(/C=C/c1ccc(C(F)(F)F)cc1)c1ccc(Nc2nc(NCCO)nc(N3CCOCC3)n2)cc1 | 36.5% |
| CCCCCCn1c(=N)n(CC(O)COc2cccc(C)c2)c2ccccc21 (stereo not given) | -52.9% (active) |
| CC1=C(C(=O)OCC2CCN(C(=O)OC(C)(C)C)CC2)[C@H](c2cccc(Br)c2)C2=C(CC(C)(C)CC2=O)N1 | 27.9% |
| O=C1c2ccc3c4c(ccc(c24)C(=O)N1CCCCO)C(=O)N(CCCCO)C3=O | 43.9% |
| O=c1c2cc(F)cc(Cl)c2sc2c(Cl)nc3ccccc3c12 | 95.3% |
| CCCCc1ccc(NS(=O)(=O)c2cc3c4c(c2)CCN4C(=O)CC3)cc1 | 15.5% |
| O=C(c1nc2ccccc2[nH]1)C1C(c2ccc(F)cc2)C2CC3CCCCC3N2[C@@]12C(=O)Nc1ccc(Cl)cc12 (stereo not given in full) | 43.1% |
| CC1(O)COCCCCOc2c(CN)cccc2NC(=O)c2nc(cnc2N)-c2ccc(cc2)S(=O)(=O)C(C)(C)C1 (stereo not given) | -99.2% (active) |
| CCOC(=O)c1cc2c(n1Cc1ccccc1OC)-c1oncc1CCC2 | 53.4% |
| COc1cccc2cc(N(C)c3nc(C)nc4ccsc34)ccc12 | 18.9% |
| CCOc1ccc2nc(C)cc(Nc3ccc(Br)cc3)c2c1 | 99.6% |
| CCC1=C[C@]2(C3CC(=O)N(c4ccccc4)C3=O)CC(C(C)(C)C)C[C@@H]2[C@@H]2C(=O)N(c3ccccc3)C(=O)[C@H]12 (stereo not given in full) | 90.5% |
| COc1cc2c(cc1OC)C(=O)C(CC1CCN(C(=O)Nc3ccc(C)cc3)CC1)C2 (stereo not given) | 93.6% |
| COCCN(C(=O)Cc1cccs1)C(C(=O)NCc1ccc(OC)cc1)c1ccc(C(C)C)cc1 (stereo not given) | 87.1% |
